Screening results from PubChem BioAssay.
Compounds with a hit are over-represented: about 17% of the library has one in this group of screens.
ATXN viability: reduces viability in counter-screen for ATXN expression inhibitors | Potency, µM (highest dose often 56.7 µM), most hits filed as cytotoxic | actives 0.49% (n = 400,000) | S2 cells (HEK-293 line with an ATXN2-luciferase reporter) viability, CellTiter-Fluor protease fluorescence, 24 h; note: nearly all actives have a fitted effect of over 40% in size
TDP1 cell CPT: DT40-hTDP1 cell growth loss with CPT. chicken DT40 Tdp1-/-;hTDP1 cells + 20 nM CPT, ATP luminescence, 48 h. Potency, µM (top dose mostly 46.2 µM), without a hit: top-dose activity change, negative = growth inhibition, usual class: inhibitors. actives 12% (n = 420,000). AID 686979; note: % is set by controls: 0 for no effect and ±100 for the full control effect; nearly all actives have a fitted effect of over 55% in size
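Chicken DT40 Tdp1-/- cells complemented with human TDP1, 400 cells/well, exposed to compounds plus 20 nM camptothecin for at least 48 h at 37 C; viability read as ATP content by CellTiter-Glo luminescence.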
TGFb SMAD3 inh: TGF-b pathway inhibition; HepG2 CAGA-GFP TGF-b/SMAD3 reporter, GFP fluorescence, 18 h; TGF-beta stimulated, 500 pg/mL final; Potency, µM (highest dose often 46.1 µM), without a hit: at the highest dose activity, negative = inhibition, usual class: inhibitors; actives 1.2% (n = 410,000); note: % is set by controls: 0 for no effect and ±100 for the full control effect; nearly all actives have a fitted effect of over 65% in size
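Smad-responsive CAGA-GFP expression was quantified in HEPG2 cells exposed to compounds and 500 pg/mL final TGF-beta for 18 h at 37 degrees C; unstimulated wells defined full inhibition.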
ATXN2 expr inh: ATXN2 expression inhibition. HEK-293 ATXN2-luciferase reporter, luminescence, 24 h. Potency, µM (top dose mostly 57 µM), for the others: top-dose activity change, negative = inhibition, actives largely listed as inhibitors. actives 0.72% (n = 360,000). AID 1745845; note: % is set by controls: 0 for no effect and ±100 for the full control effect; nearly all actives have a fitted effect of over 55% in size
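qHTS (up to 57 uM final) was run with 24 h compound exposure of reporter cells at 37 °C. Each well was multiplexed: SteadyGlo luminescence measured ATXN2-luciferase expression after a fluorogenic Gly-Phe-AFC viability readout (25 uM final).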
HepG2 viability: counter-screen for TGF-b inhibitors: cytotoxicity in HepG2 cells; HepG2 CAGA-GFP viability, ATP luminescence, 18 h; Potency, µM (top dose mostly 46.1 µM), without a hit: top-dose activity change, negative = cytotoxicity, actives largely listed as cytotoxic; actives 0.76% (n = 410,000); AID 588856
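HepG2 CAGA-GFP cells (1000/well, DMEM with 1% FBS) received compound, then TGF-beta at 500 pg/mL final, and were incubated 18 hours at 37 degrees C. Viability was read by CellTiter-Glo luminescence. Media-only wells were set as complete cell-killing and DMSO as no toxicity.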
TDP1 cell noCPT: qHTS for Inhibitors of human tyrosyl-DNA phosphodiesterase 1 (TDP1): qHTS in cells in absence of CPT | DT40 Tdp1-/- hTDP1 cells, no CPT, ATP luminescence, 48 h | Potency, µM (top dose mostly 46.2 µM), for the others: at the top dose activity change, negative = growth inhibition, usual class: inhibitors | actives 15% (n = 420,000) | AID 686978, 2013; note: % is set by controls: 0 for no effect and ±100 for the full control effect; nearly all actives have a fitted effect of over 55% in size
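Compound effects on proliferation are scored in DT40 Tdp1-/-;hTDP1 cells in the absence of CPT. ATP levels (CellTiter-Glo luminescence) are recorded after a ≥48 hr, 37 °C incubation.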
* hit, by the source's call; i = inactive; ? = inconclusive; nt = no result shown; [ ] = remark or other dose. Calls come from the whole dose curve; as a rule, active = well fitted curve in the direction sought with a large enough effect; inconclusive = small, poorly fitted or top-dose-only effect, or another doubt; inactive = no such curve, though single readings can be large; an effect the other way counts as inactive or inconclusive. Potency is the fitted concentration of half-maximal effect.

SMILES	ATXN viability	TDP1 cell CPT	TGFb SMAD3 inh	ATXN2 expr inh	HepG2 viability	TDP1 cell noCPT
COc1ccc(Cn2c(=O)[nH]c3cc(C(=O)N4CCN(c5ccccn5)CC4)ccc3c2=O)cc1	i	14.6µM*	12.3%	-17.5%	-25.6%	23.1µM*
O=C(CC1CCCCC1)NCc1ccccn1	i	-0.5%	1.4%	6.7%	3.5%	1.2%
CC(c1n[nH]c(=S)n1-c1ccccc1)N1CCCCC1 (stereo not given)	i	0.0%	6.6%	-0.7%	-4.4%	3.2%
Cc1cc(N2O[C@H]3C=C[C@@H]2C3)no1	i	9.6%	22.5%	10.2%	3.2%	-4.0%
Cc1cc(C(=O)N/N=C/c2cc([N+](=O)[O-])ccc2O)c2ccccc2n1	?	5.17µM*	?	?	-25.2%	4.61µM*
COc1ccc(CCNC(=O)CCc2cn(Cc3ccc(F)cc3)c3ccccc23)cc1OC	nt	?	?	nt	-13.2%	16.4µM*
COc1ccc(C(c2nnnn2CC2CCCO2)N2CCN(c3cccc(C)c3C)CC2)cc1 (stereo not given)	i	?	-7.3%	-12.0%	-5.4%	18.4µM*
COc1cccc(NC(=O)CN(C)C(=O)c2oc3c(ccc4ccccc43)c2C)c1	i	11.7%	?	4.2%	-19.7%	?
CC(=O)c1ccc(S(=O)(=O)N2CCN(c3nn(C)c(=O)n(C)c3=O)CC2)cc1	i	-17.0%	18.4%	0.7%	2.8%	0.7%
CCN1CCN(CCCOc2ccc(Cl)cc2Br)CC1	i	?	-3.3%	nt	4.7%	16.4µM*
COc1ccc(C)cc1NC(=O)c1cc(S(=O)(=O)N2CCCCC2)c[nH]1	nt	-20.5%	-30.4%	nt	-14.4%	?
Clc1ccc(-c2nnc3c4ccccc4nc(N4CCOCC4)n23)cc1Cl	i	18.4µM*	5.3%	-15.3%	-39.0%	10.3µM*
Cc1ccc(-c2nnc(Nc3ccc(C(N)=O)cc3)c3ccccc23)cc1S(=O)(=O)NCC1CCCO1 (stereo not given)	i	?	-9.9%	11.2%	-2.0%	?
O=C(NNC(=S)NC(=O)c1cccs1)c1ccc(NC(=O)c2ccccc2)cc1	i	25.9µM*	-21.8%	?	5.7%	?
COc1cc(OC)nc(Nc2nc(C(N)COCc3ccccc3)cs2)n1 (stereo not given)	i	?	?	-10.3%	-70.0%	?
O=C(Nc1ccc(F)cc1)c1ccc2snnc2c1	i	-29.7%	1.5%	23.9%	-3.1%	-16.9%
COc1ccc(NCc2nn(CC(=O)c3ccc(Br)cc3)c3[n+]2CCCCC3)cc1	?	?	0.4%	10.4%	-24.2%	16.4µM*
CCn1c2ccccc2c2cc(NC(=O)CSc3nnc(-c4cccc(OC)c4)n3N)ccc21	i	?	-3.0%	-22.2%	-41.1%	?
O=C(Cc1cccs1)NNC(=S)NC(=O)c1ccccc1	i	?	5.1%	-17.4%	-5.6%	14.6µM*
CC(CCc1ccc(O)cc1)N1CCOc2c(O)cc(-c3nc4ccccc4s3)cc2C1 (stereo not given)	?	18.4µM*	nt	nt	nt	16.4µM*
